We go through 40 sequences from the supplement of paper PMC10681739.

The assay addresses T1, ETS1 (UniProt P14921).
T1 sequence: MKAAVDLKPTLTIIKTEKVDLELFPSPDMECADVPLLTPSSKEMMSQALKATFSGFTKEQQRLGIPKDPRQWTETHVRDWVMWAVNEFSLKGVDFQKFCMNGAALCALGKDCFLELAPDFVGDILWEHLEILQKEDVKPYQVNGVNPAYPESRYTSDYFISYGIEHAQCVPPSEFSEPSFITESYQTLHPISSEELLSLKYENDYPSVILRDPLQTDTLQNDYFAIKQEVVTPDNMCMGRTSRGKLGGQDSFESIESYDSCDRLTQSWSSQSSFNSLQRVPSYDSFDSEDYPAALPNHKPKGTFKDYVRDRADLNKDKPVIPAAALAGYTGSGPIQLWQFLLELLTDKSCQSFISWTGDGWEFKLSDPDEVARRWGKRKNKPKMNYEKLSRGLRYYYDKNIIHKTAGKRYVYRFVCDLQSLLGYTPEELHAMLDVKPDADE
As to the kind of experiment: TF binding intensity (PBM fluorescence), negative control probe (arbitrary fluorescence units); higher = stronger binding. The protocol:
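gcPBM negative-control 36-bp genomic probes lacking TF binding sites. Each was incubated with recombinant human ETS1 or RUNX1 alone and detected by antibody fluorescence. Values are medians over replicate spots (4 spots for the ETS1-RUNX1 arrays, 3 for the ETS1-ETS1 array). The probes sit in constant array flanks that are not printed.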
“CTCTACCTACAAAAAGACTGCAATTGTGTTACCTTT (protein concentration 10 nM)” yielded a TF binding intensity of 132.
The sequence “ATAAAACACAGTGTACAGTGACCTTTTAATCACAAC (protein concentration 10 nM)” had a TF binding intensity of 132.
“GAGCAGGAGAAAATGTGTCTGAGAAAGAGCTAGGAG (protein concentration 10 nM)”: the TF binding intensity came out at 128.
The figure for “ATGTTTTCGGTTCTTAGGACCCAGGTGCTCACCACA (protein concentration 10 nM)” is 106.
Regarding “TCACTCTCTGGACAGGGCCCTCTGAGCAAGCAACCA (protein concentration 10 nM)”, the TF binding intensity worked out at 109.
“CACACCCGCCTGTTACCCACATGCACAAGCAGTCTG (protein concentration 1 nM)” returned a TF binding intensity of 449.
For the sequence “AAAGGCATGTAATGAACACTAAAACCCAAGAACCTG (protein concentration 10 nM)”, the TF binding intensity is 114.
Under “CTACACATTTTAAAGAAAGAGACCACAGTTCTTTAT (protein concentration 10 nM)” stands 122; under “AGTATGAGTTTGAATACACAGAACCTTTCTCATTCT (protein concentration 10 nM)”, 106.
As to “GTTTCTTATAAGCAGAAACACTAACAAAGGACAGCG (protein concentration 10 nM)”, the TF binding intensity amounted to 146.
Sequence “TAAATCAAAAGATGACCAAGCTGGAGAGAAAAGTGA (protein concentration 10 nM)” had a TF binding intensity of 129.
In turn, “AACTTGAAGTCACCACATGAAAGGTTCCAATGCAGC (protein concentration 10 nM)” yielded a TF binding intensity of 121.
Under “TATCTTTATCATGATCCATTAAAGATGACAGAACTA (protein concentration 10 nM)” stands 127.
“TGCTCTAGAGATGTGATCGTCCTCATTTCATGAAGG (protein concentration 10 nM)” returned a TF binding intensity of 121.
Regarding “GTGTCTGCCTCATTGGCGAAGGCCAGCCTCTGAGCC (protein concentration 10 nM)”, the TF binding intensity was 140.
“CTGAGAGCCAGGCCCGTTCCCTCTGAACCTCAGTTC (protein concentration 10 nM)” displayed a TF binding intensity of 103.
Regarding “GTCCCCTCAAGGACCCCCAGTGCAGGTGAAAAACTG (protein concentration 10 nM)”, the TF binding intensity is 174.
Take “GCTATCTATTTTAATTAGCTAAGATTGCTATTAATA (protein concentration 10 nM)”: the TF binding intensity was 106.
In the case of “AGGCCTCTGCTCTCCTGGAGCTCATGACAAGTAAAC (protein concentration 10 nM)”, the TF binding intensity stood at 118.
For “ACTTTCTATGAGGCTGCCACTCCTGGTACCACACAT (protein concentration 10 nM)”, the TF binding intensity turned out to be 133.
“ATAAAGTACATTAATTCATTCATCCAGCAAGAGTGT (protein concentration 10 nM)”: the TF binding intensity amounted to 122.
In turn, “AGGCATAACAGAAAAACCTCAACTTAAATAGTGCTG (protein concentration 1 nM)” displayed a TF binding intensity of 626.
Under “AAAACAAACAAACCAAACAACACAACAGAAGTTTTC (protein concentration 10 nM)” stands 150; under “GTGAATTCAAAACAACCCACAGTTTTAATTCTCTGT (protein concentration 1 nM)”, 452; under “TTATAGCATCTATTTATGTAAATCATATCTCCTTTT (protein concentration 10 nM)”, 101.
Under “AGTTTCACTGCCCTAAAAATCCTCCGTGCGCCGCCT (protein concentration 10 nM)” stands 123.
With “TTCAAAGCACATTCACCCACATGATCCTATTGATCT (protein concentration 1 nM)”, the TF binding intensity came to 468.
Take “ACTTAGGTCTCTGTTACCACCATGAAACAATTTAGT (protein concentration 1 nM)”: the TF binding intensity came out at 545.
“CTAAATGGCATCTGATGTGGTATCTCTCCTCAGTTC (protein concentration 1 nM)” displayed a TF binding intensity of 455.
Regarding “GCTATTTTCTCTGCTTGAACATACCGTGTACACACA (protein concentration 10 nM)”, the TF binding intensity stood at 178.
“CCACGCTTTGCCAGCACTTTCCCCTGCCTCGTCTGT (protein concentration 10 nM)”: the TF binding intensity stood at 119.
The figure for “CCTGAGGCCTGCCCCAGTCACCTGTATTTACCCTGC (protein concentration 10 nM)” is 122.
The sequence “AAGTCCCTCCTCTAAACCACTTTGATGAGGACCAAA (protein concentration 1 nM)” displayed a TF binding intensity of 387.
Under “GAAAGAGGCACATGGTGCCTCACAGCCTCCTCCCAG (protein concentration 10 nM)” stands 128; under “GAAAACACTAGCGTGACCTCAACAACTAAGATTAAA (protein concentration 1 nM)”, 490.
The sequence “CTCCACGACCCTGAAACTAGAACAAGACCTCTCCTC (protein concentration 10 nM)” gave a TF binding intensity of 165.
As to “AAAATACTGCCTTCAAGTACTGTGACTCTTTTCAGG (protein concentration 10 nM)”, the TF binding intensity came to 112.
On to “ATGGCTGGGTCAGAGCGGCCTGTCAGCCCGGCTGGA (protein concentration 10 nM)”, for which the TF binding intensity worked out at 98.
The sequence “GTGAAACCAGGGCACAGGTAGAAATCCCTAGAGCAG (protein concentration 10 nM)” registered a TF binding intensity of 138.
The figure for “GAAATATGACAAAAAACCCCTATCCTATGATAAGTC (protein concentration 10 nM)” is 146.
